Among the data in PubChem BioAssay (NCI) are growth values, retold here.

Assay in all cases: NCI-60 one-dose screen, 48 h (100 = growth as untreated, 0 = no growth, -100 = all killed)
One test has as its system HCT-15 colon. As to conditions: 10 µM unless noted.
The test system of the next test is HT29 colon. As to conditions: 10 µM unless noted.
A further test concerns SNB-75 CNS. As to conditions: 10 µM unless noted.
The test system of another test is SNB-19 CNS. As to conditions: 10 µM unless noted.
In another test the test system is U251 CNS. As to conditions: 10 µM unless noted.
In a further test the test system is PC-3 prostate. As to conditions: 10 µM unless noted.
A further test has as its system LOX IMVI melanoma. As to conditions: 10 µM unless noted.
For the next test, the system named is SK-MEL-2 melanoma. As to conditions: 10 µM unless noted.
The subject of a further test is EKVX NSCLC. As to conditions: 10 µM unless noted.
Another test relates to UO-31 renal. As to conditions: 10 µM unless noted.
A further test has as its system TK-10 renal. As to conditions: 10 µM unless noted.
For the next test, the system named is ACHN renal. As to conditions: 10 µM unless noted.
For another test, the system named is CAKI-1 renal. As to conditions: 10 µM.
A further test has as its system A498 renal. As to conditions: 10 µM unless noted.
For a further test, the system named is CCRF-CEM leukemia. As to conditions: 10 µM unless noted.
The test system of a further test is MOLT-4 leukemia. As to conditions: 10 µM unless noted.
For another test, the system named is SK-MEL-5 melanoma. As to conditions: 10 µM unless noted.
Another test has as its system UACC-62 melanoma. As to conditions: 10 µM unless noted.
The subject of the next test is SK-MEL-28 melanoma. As to conditions: 10 µM unless noted.
Another test relates to SN12C renal. As to conditions: 10 µM unless noted.

Compounds without any hit were thinned out: in the full panel of roughly 83,000, 20% have a hit.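 Plates (96-well) were seeded with cells, treated with compound at one concentration, and incubated for 48 hours before percent growth was determined.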 A number with no mark means an inactive call. Activity calls are given as the source filed them. The calls were made as follows: active = growth percent below 10; inactive = the rest.

Turning to `C=C1C(=O)O[C@@H]2C[C@@H](C)CCC(=O)[C@](C)(OC(C)=O)C[C@H](OC(=O)/C(C)=C\C)[C@@H]12`, the growth in the test with HCT-15 colon is 60.9%; with HT29 colon, 52.5%; with SNB-75 CNS, 80.6%; in the test with SNB-19 CNS, 90.6%; in the test on U251 CNS, 88.8%; with PC-3 prostate, 79.1%. Also, the growth with LOX IMVI melanoma was 54.8%; in the test with SK-MEL-2 melanoma, 81%; in the test on EKVX NSCLC, 73.2%; in the test on UO-31 renal it was 85.4%; with TK-10 renal it was 55.4%; with ACHN renal, 41.9%. In addition, the growth is 63.1% in the test with CAKI-1 renal, 119% in the test with A498 renal, -17.2% (active) in the test with CCRF-CEM leukemia and 50.8% in the test on MOLT-4 leukemia.

As to `CC(C)=CCc1c(O)c(CC=C(C)C)c2c(c1O)C(=O)C1=C[C@@H]3C[C@H]4C(C)(C)O[C@@](C/C=C(\C)C(=O)O)(C3=O)[C@@]14O2`, the growth in the test on HCT-15 colon is -30% (active); in the test with HT29 colon it was -11.1% (active); with SNB-75 CNS, 33.7%; with SNB-19 CNS it was 41.6%; with U251 CNS it was -71.9% (active); with SK-MEL-5 melanoma it was -94.9% (active). Also, the growth was -22.3% (active) in the test with UACC-62 melanoma; -97% (active) with LOX IMVI melanoma; -11.2% (active) with SK-MEL-28 melanoma; -53% (active) with SK-MEL-2 melanoma; -3.05% (active) with EKVX NSCLC; 12.3% in the test with SN12C renal. Besides, the growth in the test on UO-31 renal is -30.9% (active); in the test on A498 renal, -31.6% (active); in the test with CCRF-CEM leukemia, 1.76% (active); with MOLT-4 leukemia, 1.93% (active).

Consider `C=C(C)C(=O)O[C@H]1C[C@@]2(C)OC(=CC2=O)/C(CO)=C\[C@H]2OC(=O)C(=C)[C@H]12`, for which the growth with HCT-15 colon was -19.5% (active); in the test with HT29 colon, -12.2% (active); in the test on SNB-75 CNS, -0.788% (active); in the test on SNB-19 CNS, 42.2%; in the test on U251 CNS, -17.7% (active); with PC-3 prostate, -3.05% (active). The growth was -94.1% (active) in the test with LOX IMVI melanoma; -23.7% (active) in the test on SK-MEL-2 melanoma; -5.67% (active) with EKVX NSCLC; -90.1% (active) in the test with UO-31 renal; -88.1% (active) with TK-10 renal; -42.1% (active) with ACHN renal. Moreover, the growth was -75.1% (active) in the test with CAKI-1 renal, -3.55% (active) with A498 renal, -44% (active) in the test with CCRF-CEM leukemia and -28% (active) in the test with MOLT-4 leukemia.

As to `Cc1nc(-c2cc3ccccc3c(N3CCN(C)CC3)n2)cs1`, the growth is 92.1% in the test on HCT-15 colon; 96.4% with HT29 colon; 76.2% in the test on SNB-75 CNS; 90.1% with SNB-19 CNS; 96.4% in the test with U251 CNS; 95.4% in the test with SK-MEL-5 melanoma. Moreover, the growth in the test on UACC-62 melanoma is 90.8%; with LOX IMVI melanoma, 84.7%; with SK-MEL-28 melanoma, 107%; in the test on EKVX NSCLC, 96.3%; with SN12C renal, 90%; in the test on UO-31 renal, 67%. In addition, the growth was 98.2% in the test on TK-10 renal; 94% with ACHN renal; 72.1% in the test on CAKI-1 renal; 103% in the test with CCRF-CEM leukemia; 98% in the test on MOLT-4 leukemia.

Consider `CCC(CC)n1c(=O)c(SC2=NC3C(NN2)N(CC)C(=O)N3CC)c(C(=O)O)c2ccccc21` (centres undefined), for which the growth in the test with HCT-15 colon was 14.2%; in the test on HT29 colon it was 2.44% (active); with SNB-75 CNS it was 39.6%; in the test on SNB-19 CNS it was 35.2%; in the test with U251 CNS, 14.8%; with SK-MEL-5 melanoma, 6.37% (active). Besides, the growth was 22.5% with UACC-62 melanoma; 23% in the test with LOX IMVI melanoma; 65.4% with SK-MEL-28 melanoma; 52.8% with EKVX NSCLC; 20.1% in the test on SN12C renal; 39.5% in the test on UO-31 renal. Also, the growth in the test with TK-10 renal is 68.8%; in the test on CAKI-1 renal, 36.6%; with A498 renal, -10.5% (active); in the test with CCRF-CEM leukemia it was 16.6%; in the test with MOLT-4 leukemia, 16.2%.

With `Nc1nc(-c2cccc([N+](=O)[O-])c2)c(N=Nc2cccc(Cl)c2)s1`, the growth in the test with HCT-15 colon is 16.3%; with HT29 colon, 40.7%; in the test on SNB-75 CNS, 40.3%; in the test with SNB-19 CNS, 73.9%; in the test on U251 CNS, 44.3%; in the test on SK-MEL-5 melanoma, 39.9%. In addition, the growth with UACC-62 melanoma was 32.9%; in the test on LOX IMVI melanoma, 24.5%; in the test with SK-MEL-28 melanoma, 75.6%; with EKVX NSCLC, 41.9%; with SN12C renal, 53.2%; in the test with UO-31 renal, 33.5%. Further, the growth in the test with TK-10 renal was 71.7%; in the test on ACHN renal, 48.6%; with CAKI-1 renal, 23.2%; in the test with CCRF-CEM leukemia it was 36%; with MOLT-4 leukemia, 26.5%.

Take `C=C1C(=O)O[C@@H]2C[C@@H](C)[C@H](OC)CC(=O)[C@](C)(OC(C)=O)C[C@H](OC(=O)/C(C)=C\C)[C@@H]12`: the growth is 58.9% in the test with HCT-15 colon; 59.5% with HT29 colon; 78.7% with SNB-75 CNS; 99.1% with SNB-19 CNS; 91.5% in the test on U251 CNS; 83.6% with PC-3 prostate. Further, the growth was 84.4% in the test on LOX IMVI melanoma; 87.5% with SK-MEL-2 melanoma; 83.9% in the test on EKVX NSCLC; 72.4% with UO-31 renal; 55.9% in the test with TK-10 renal; 5.58% (active) with ACHN renal. The growth was 41.3% with CAKI-1 renal, 150% in the test on A498 renal, -12.7% (active) in the test with CCRF-CEM leukemia and 38.1% in the test with MOLT-4 leukemia.

Take `CS(=O)(=O)c1ccc(-c2nn(-c3ccccc3)cc2/C=C/C(=O)c2ccc(Br)cc2)cc1`: the growth with HCT-15 colon was 64%; in the test with HT29 colon it was 97.8%; with SNB-75 CNS, 107%; in the test on SNB-19 CNS, 85.6%; in the test with U251 CNS it was 86.1%; in the test on SK-MEL-5 melanoma, 92.4%. Also, the growth was 78.9% in the test with UACC-62 melanoma; 67.5% with LOX IMVI melanoma; 102% in the test with SK-MEL-28 melanoma; 103% with SK-MEL-2 melanoma; 87.5% in the test with EKVX NSCLC; 88.1% with SN12C renal. Further, the growth with UO-31 renal was 79.6%; in the test on TK-10 renal it was 107%; with ACHN renal it was 94%; in the test with CAKI-1 renal, 84.6%; in the test with A498 renal it was 84.1%; with CCRF-CEM leukemia, 41.8%. Also, in the test with MOLT-4 leukemia, the growth is 60.6%.
